FMDV inh – blocks foot and mouth disease virus; hit rate 1.2% among 410,000; Potency, µM (top dose mostly 57.9 µM), usual class: inhibitors; FMDV antiviral cell-based qHTS; calls by dose curve; tested in HEK293T cells; note: read-out not given here; nearly all actives have a fitted effect of over 45% in size
AmpC inh detg – blocks E. coli AmpC beta-lactamase in detergent assay. P00811. AmpC hydrolysis of nitrocefin, absorbance 480 nm, 0.01% Triton. Potency, µM (titrated, usually from 114 µM), usual class: inhibitors. hit rate 0.041% among 370,000. AID 485294; note: nearly all actives have a fitted effect of over 25% in size
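AmpC (5.3 nM in the dispensed reagent) in 20 mM phosphate pH 7.0 with 0.01% (detergent screen) or 0.0001% Triton X-100 was preincubated with compounds for 15 min at room temperature. Nitrocefin was then added from an 800 uM solution, and hydrolysis was followed at 480 nm.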
HCMV antiviral – blocks human cytomegalovirus replication. HFF cells, HCMV-luciferase reporter, 72 h; hits give low values. activity change, negative = inhibition, % at 57.5 µM. hit rate 4.5% among 410,000. AID 1259415; in the data active = activity change below about -60%; inconclusive = no clear call, values can overlap the other calls; inactive = above about -39%
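Compounds were evaluated in HFFs infected with an HCMV luciferase reporter virus (MOI 1 PFU/cell). Luciferase in lysates collected 72 h post infection served as the replication measure.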
AmpC inh no detg – inhibitors of E. coli AmpC beta-lactamase without detergent; P00811; AmpC nitrocefin hydrolysis, absorbance 480 nm, 0.0001% Triton; Potency, µM (highest dose often 57.1 µM), hits mostly inhibitors; hit rate 0.52% among 330,000; note: nearly all actives have a fitted effect of over 20% in size
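20 mM phosphate pH 7.0 + 0.01% (detergent screen) or 0.0001% Triton X-100; 5.3 nM AmpC reagent; cpd preinc 15 min RT; nitrocefin (800 uM stock) to start; A480 q20 s × 4 min; Activity was normalised to no-enzyme and no-compound control wells.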
HCV inh – HCV inhibition. Huh7.5.1 HCVcc-Cre infection, luciferase reporter, 44 h. Potency, µM (series often up to 41.8 µM), actives largely listed as inhibitors. hit rate 3.4% among 340,000
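Cells seeded at 1,000/well and cultured 4 h, then compounds added followed by HCVcc-Cre virus (~0.5 moi). After 44 h further culture, luciferase substrate was added, plates held 15 min at room temperature, and luminescence read for 15 sec.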
HCV confirm – confirmation of hepatitis C virus inhibitors | hit rate 78% among 640 | HCVcc-Cre infectious virus cell assay, luciferase, inhibition | Potency, µM (highest dose often 41.8 µM), actives largely listed as inhibitors | shares compounds with HCV inh | AID 720575; note: nearly all actives have a fitted effect of over 80% in size
HCV host tox – toxic to HCV host cells, flagging false HCV inhibitors; shares compounds with HCV inh; HCV host cell line cytotoxicity counterscreen; Potency, µM (doses to about 41.8 µM), usual class: inhibitors; hit rate 22% among 640;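 note: 44 h compound exposure; nearly all actives have a fitted effect of over 55% in size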
Of the large screens only hits and unclear results are named; the others gave an inactive call (follow-up assays come after a bar, where shown). Rows were chosen to be rich in hits. Some 7.3% of all compounds tested hit in one or more screens of this group. Unless noted, calls come from the whole dose curve; as a rule, active = well fitted curve in the direction sought with a large enough effect; inconclusive = small, poorly fitted or top-dose-only effect, or another doubt; inactive = no such curve, though single readings can be large; an effect the other way counts as inactive or inconclusive.

C1CCN2CC3CC(CN4CCCC[C@@H]34)[C@H]2C1	none (no result: AmpC inh detg, AmpC inh no detg)
COc1ccc(NC(=O)c2cccc(S(=O)(=O)N3CCN(c4ccccc4)CC3)c2)c(OC)c1	HCV inh inconclusive | HCV confirm 22µM | HCV host tox inactive
Cc1cc(NCc2ccccn2)n2nc(C)c(-c3ccc(Cl)cc3)c2n1	HCMV antiviral -99, HCV inh 4.5µM | HCV confirm 11µM | HCV host tox inactive
CN(C)CCN1C(=O)c2ccccc2C1=O	none
Cc1cccc(C)c1NC(=O)C1N=Cc2ccccc2N=C1c1cccc(Br)c1 (stereo not given)	none (no result: FMDV inh, AmpC inh detg, AmpC inh no detg, HCV inh)

High-throughput results from PubChem BioAssay.
